# Results taken from PubChem BioAssay (Tox21).
# Records with an inconclusive call do not appear. Activity calls are given as the source filed them. The call rests on the fitted dose curve; in most records, active means well fitted cell-killing curve with a large enough effect in the repeat runs; inconclusive means weak or mixed curves, or effect the other way; inactive means no such curve, though single readings can be large or run the other way.
# Experiment: qHTS assay to identify small molecule antagonists of the peroxisome proliferator-activated receptor gamma (PPARg) signaling pathway - cell viability counter screen (AID 743194); further: nearly all actives have a fitted effect of over 55% in size
# Settings: PPARg-bla HEK293H viability, CellTiter-Glo luminescence, 17 h, co-treated with 50 nM rosiglitazone; series mostly up to 62.6 µM
# From the text: U.S. Tox21 Program National Center for Advancing Translational Sciences [NCATS] NIH Chemical Genomics Center [NCGC] U.S. Environmental Protection Agency [EPA] National Institutes of Environmental Health Sciences [NIEHS] National Toxicology Program [NTP] U.S. Food and Drug Administration [FDA] Tox21 Assay Overview: The peroxisome proliferator-activated receptors (PPARs) are lipid-activated transcription factors of the nuclear receptor superfamily with three distinct subtypes namely PPAR alpha, PPAR delta (also called PPAR beta) and PPAR gamma (PPARg). All these subtypes heterodimerize with Retinoid X receptor (RXR) and these heterodimers regulate transcription of various genes. PPAR-gamma receptor (glitazone receptor) is involved in the regulation of glucose and lipid metabolism. To identify the compounds that activate PPAR-gamma signaling, GeneBLAzer PPAR gamma UAS-bla HEK293H cell line (Invitrogen, Carlsbad, CA, USA) containing a beta-lactamase reporter gene under the control of an Upstream Activator Sequence (UAS) was used to screen the Tox21 compound library. The cytotoxicity of the Tox21 compound library against the PPARg-bla cell line was tested in parallel by measuring the cell viability using CellTiter-Glo assay in the same wells.
# Tox21 Assay Protocol Summary: PPARg-bla cells were dispensed at 3000 cells/5uL/well in 1536-well black wall/clear bottom plates using a Multidrop Combi (Thermo Fisher Scientific, Waltham, MA) dispenser. After the assay plates were incubated at 37 C and 5% CO2 for 5 h, 23 nL of compounds dissolved in DMSO, positive controls or DMSO only was transferred to the assay plate by a Pintool station (Kalypsys, San Diego, CA), followed by addition of 1ul Rosiglitazone (50 nM, final concentration in the wells). The assay plates were incubated at 37 C for 17 h, and then 1 uL of LiveBLAzerTM B/G FRET substrate was added using a Bioraptr Flying Reagent Dispenser (FRD) workstation (Beckman Coulter, Indianapolis, IN, USA). The assay plates were incubated at room temperature for 1 h and fluorescence intensity was measured by an Envision plate reader (PerkinElmer, Shelton, CT). For cell viability readout that measures cytotoxicity, 4 ul/well of CellTiter-Glo reagent was added into the assay plates using a Flying Reagent Dispenser. After 30 min incubation at room temperature, the luminescence intensity in the plates was measured using a ViewLux plate reader (PerkinElmer).
row,Compound,outcome
1,CN(C)c1ccc(O)c2c1C[C@H]1C[C@H]3[C@H](N(C)C)C(=O)C(C(N)=O)=C(O)[C@@]3(O)C(=O)C1=C2O,inactive
2,O=C(O)c1cc2ccccc2cc1O,inactive
3,NCCNCCN,inactive
4,C=C(C)C(=O)OCC(C)C,inactive
5,CCO[Si](CCCN)(OCC)OCC,inactive
6,CCCCCCCCCCCCCCCC(=O)OC(C)C,inactive
7,O=C(O)c1ccccc1C(=O)O,inactive
8,COC(=O)c1cccnc1,inactive
9,CN/C(=C\[N+](=O)[O-])NCCSCc1csc(CN(C)C)n1,inactive
10,CC(O)CC(C)(C)O (stereo not given),inactive
11,O=C1CCCC1,inactive
12,COc1ccc([N+](=O)[O-])cc1N,inactive
13,CCCCCCCCCCCCCCCCO,inactive
14,CC1(C)S[C@@H]2[C@H](NC(=O)COc3ccccc3)C(=O)N2[C@H]1C(=O)O,inactive
15,CC(C)(C#N)c1cc(Cn2cncn2)cc(C(C)(C)C#N)c1,inactive
16,CCOC(=O)n1ccn(C)c1=S,inactive
17,COC(=O)CCCC(=O)OC,inactive
18,CC(=O)OC1CC(C)OC(C)O1 (stereo not given),inactive
19,CCCCOC(=O)c1ccc(N)cc1,inactive
20,CCOCC(=O)O,inactive

row,Compound,outcome
1,CCc1ccccc1CC,inactive
2,CCCCCC(=O)O,inactive
3,Cc1ccc([N+](=O)[O-])cc1S(=O)(=O)O,inactive
4,CCNc1ccccc1,inactive
5,NC(=S)NNC(N)=S,inactive
6,COc1ccc(OC)cc1,inactive
7,COc1ccc(C)cc1N,inactive
8,CCCCCCCC=O,inactive
9,CCCCC(C=O)CC (stereo not given),inactive
10,C[C@]12CC[C@@H]3c4ccc(O)cc4CC[C@H]3[C@@H]1C[C@@H](O)[C@@H]2O,inactive
11,c1ccc2c(c1)Cc1ccccc1-2,inactive
12,CC(C)=CCl,inactive
13,COCCCN,inactive
14,O=C(O)CCCCCCCCC(=O)O,inactive
15,Cc1ccc(S(=O)(=O)N=C=O)cc1,inactive
16,O=S(=O)(O)c1ccc(N=Nc2c(O)ccc3cc(S(=O)(=O)O)ccc23)cc1,inactive
17,O=C(O)Cn1c(=O)n(Cc2ccc(Br)cc2F)c(=O)c2ccc(Cl)cc21,inactive
18,N#Cc1ccccc1,inactive
19,Nc1ccc(Cl)c(N)c1,inactive
20,CCCCCCCO,inactive
